For 18 compounds, AC50 and outcome results are on record in PubChem BioAssay (EPA / NIEHS).

Several values for one entry are separate records, joined by “and”; a condition that tells them apart may be missing. Identical values can stand only once. Activity calls are given as the source filed them. How the source made its calls: active means hit-call score of the fitted dose curve at least 0.9, where 1 is the maximum; inactive means score below 0.9.

Cytochrome P450 2C18 (Homo sapiens), sequence (P33260 whole entry, looked up): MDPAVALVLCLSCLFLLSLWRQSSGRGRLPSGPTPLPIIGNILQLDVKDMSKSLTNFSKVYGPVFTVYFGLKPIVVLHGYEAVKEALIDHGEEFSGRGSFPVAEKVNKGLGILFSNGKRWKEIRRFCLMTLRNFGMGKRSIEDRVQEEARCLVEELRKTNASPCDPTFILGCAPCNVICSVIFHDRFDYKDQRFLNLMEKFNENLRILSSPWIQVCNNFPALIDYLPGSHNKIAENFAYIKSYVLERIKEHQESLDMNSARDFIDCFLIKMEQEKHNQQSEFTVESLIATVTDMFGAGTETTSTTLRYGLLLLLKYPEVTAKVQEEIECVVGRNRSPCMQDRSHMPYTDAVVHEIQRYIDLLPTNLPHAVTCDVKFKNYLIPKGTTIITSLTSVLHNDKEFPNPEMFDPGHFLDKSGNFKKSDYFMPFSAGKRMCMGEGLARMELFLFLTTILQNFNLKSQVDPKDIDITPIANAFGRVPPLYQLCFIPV

This test concerns the target Cytochrome P450 2C18 (Homo sapiens) (UniProt P33260). The test is described as follows: NVS_ADME_hCYP2C18: NovaScreen (NVS) CYP450-related Enzyme Activity (ADME) Assay for human CYP2C18 (AID 2283103). On the procedure:
NVS_ADME_hCYP2C18 is a biochemical, single-readout assay that uses extracted gene-proteins in a cell-free assay. Measurements were taken 0.5 hour after chemical dosing in a 96-well plate.NVS_ADME_hCYP2C18 is one of one assay component(s) measured or calculated from the NVS_ADME_hCYP2C18 assay. It is designed to make measurements of enzyme activity, a form of enzyme reporter, as detected with fluorescence intensity signals by Fluorescence technology.Data from the assay component NVS_ADME_hCYP2C18 was analyzed into 1 assay endpoint. This assay endpoint, NVS_ADME_hCYP2C18, was analyzed in the positive analysis fitting direction relative to Acetonitrile as the negative control and baseline of activity. Using a type of enzyme reporter, loss-of-signal activity can be used to understand changes in the enzymatic activity as they relate to the gene CYP2C18. Furthermore, this assay endpoint can be referred to as a primary readout, because this assay has produced multiple assay endpoints where this one serves a enzymatic activity function. To generalize the intended target to other relatable targets, this assay endpoint is annotated to the cyp intended target family, where the subfamily is xenobiotic metabolism.
Binding assays used specific radioligands (tritiated, iodinated) with non-radioactive competitive displacement ligands in agonist or antagonist protocols (as indicated) and various reference compounds and inhibitors to titrate specific binding to receptors and transporters. Most enzyme assays (CYPs, kinases, phosphatases, proteases, HDACs) used recombinant protein and specific substrates (fluorescence mostly, some colorimetric and radioactive) and inhibitors, followed by a biochemical separation of substrate and product. All assays for the biochemical HTS were initially run in duplicate at a single concentration (10 uM for CYP450 assays and 25 uM for all others). Assay-chemical combinations meeting a pre-defined threshold (e.g., 30% inhibition and other criteria defined below) were then run in singleton concentration-response format with maximum concentration of 20 uM for CYPs and 50 uM for all others. Each assay was run with positive and negative controls, and concurrent controls on every plate. The follow-up (secondary) screen tested active chemical-pairs in concentration series, as well as a few additional assays not tested in the primary screen, some selected negative inactives, and several cases re-run in the concentration series for confirmatory purposes.
A word on the AC50: it is the midpoint of the concentration-response curve, whichever way the signal moves. Regarding `C#CCOS(=O)OC1CCCCC1Oc1ccc(C(C)(C)C)cc1` (stereo not drawn), the AC50 was 10 µM (active).

Turning to `CNC(=S)S`, the compound was classed as inactive. For `CCOP(=S)(OCC)SCn1c(=O)oc2cc(Cl)ccc21`, the AC50 is 1.46 µM (active). For `Cc1ccc(-c2c(Cl)nc(C#N)n2S(=O)(=O)N(C)C)cc1`, the AC50 was 10 µM (active). Turning to `CC1COC(Cn2cncn2)(c2ccc(Oc3ccc(Cl)cc3)cc2Cl)O1` (stereo not drawn), the AC50 was 1.07 µM (active).

Take `CCOC(=O)C(Cl)Cc1cc(-n2nc(C)n(C(F)F)c2=O)c(F)cc1Cl` (stereo not drawn): the outcome was inactive.

Take `CO/C=C(/C(=O)OC)c1ccccc1Oc1cc(Oc2ccccc2C#N)ncn1`: the AC50 is 5.5 µM (active). `CCCCC(CC)COC(=O)c1ccccc1C(=O)OCC(CC)CCCC` (stereo not drawn): the compound was called inactive. Turning to `CCCC1COC(Cn2cncn2)(c2ccc(Cl)cc2Cl)O1` (stereo not drawn), the AC50 was 2.15 µM (active).

With `CCCCNC(=O)OCC#CI`, the AC50 was 2.41 µM (active) and 4.8 µM (active).

`COc1ccc(C(c2ccc(OC)cc2)C(Cl)(Cl)Cl)cc1`: the AC50 was 4.6 µM (active). As to `CN(C)C(=S)SSC(=S)N(C)C`, the AC50 is 2.26 µM (active). Take `CCCN(CCC)c1c([N+](=O)[O-])cc(S(N)(=O)=O)cc1[N+](=O)[O-]`: the AC50 was 2.71 µM (active). As to `CCOC(=O)CC(SP(=S)(OC)OC)C(=O)OCC` (stereo not drawn), the AC50 was 0.459 µM (active). Consider `N#CC(CCc1ccc(Cl)cc1)(Cn1cncn1)c1ccccc1` (stereo not drawn), for which the AC50 is 0.428 µM (active). Take `OC(c1ccc(Cl)cc1)(c1cncnc1)c1ccccc1Cl` (stereo not drawn): the AC50 was 6.02 µM (active). For the compound `COP(=S)(OC)Oc1nc(Cl)c(Cl)cc1Cl`, the compound was called inactive. Regarding `COC(=O)N(OC)c1ccccc1COc1ccn(-c2ccc(Cl)cc2)n1`, the AC50 was 0.784 µM (active).
